Experimental data as given in PubChem BioAssay (NCATS).
Results filed as inconclusive are left out. Active and inactive are the calls of the source. Calls come from the whole dose curve; as a rule, active = well fitted curve in the direction sought with a large enough effect; inconclusive = small, poorly fitted or top-dose-only effect, or another doubt; inactive = no such curve, though single readings can be large; an effect the other way counts as inactive or inconclusive.

Key:
[1] = qHTS assay for measurement of the activity of small molecule inhibitors on Zika virus induced Caspase-3 activity in human iPSC derived neural progenitor cells (hNPCs) (AID 1224857); note: % of control where 0% means no effect; nearly all actives have a fitted effect of over 65% in size
Procedure, shortened: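 After overnight (16–20 h) culture at 350 cells/well, hNPCs get compound, then ZIKV 2 FFU/cell one hour later. Six hours on, Caspase-Glo 3/7 is added and luminescence measured.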

[2] = qHTS assay for measurement of the activity of small molecule inhibitors on Zika virus induced Caspase-3 activity in human astrocytoma cells (AID 1224859);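 note: plate controls were ZIKV-infected untreated cells for no effect and uninfected cells for full effect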
Procedure, shortened: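 Inhibition of Zika-induced caspase-3/7 activity: SNB-19 cells, 1 h compound pretreatment, ZIKV 2 FFU/cell for 6 h at 37 C, Caspase-Glo luminescence read-out.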

[3] = qHTS assay to identify small molecule inhibitors of chordoma cells - UCH-1 (AID 1259355); note: % is set by controls: 0 for no effect and ±100 for the full control effect; nearly all actives have a fitted effect of over 55% in size
Procedure, shortened: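 Screening used approved and investigational drugs in 15-point titration against 800 seeded cells per well. A fixed combination of auranofin with camptothecin, doxorubicin, rubitecan and topotecan followed compound addition, and growth was scored by CellTiter-Glo after 48hr.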

[4] = qHTS assay to identify small molecule inhibitors of chordoma cells - UCH-2 (AID 1259356); note: series mostly up to about 46 µM; % is set by controls: 0 for no effect and ±100 for the full control effect
[5] = NS1 protein of Zika virus - qHTS assay to identify small molecule inhibitors in human HEK 293 cells (AID 1347053);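 note: series mostly up to about 46 µM; plate controls were infected untreated cells for no effect and uninfected cells for full effect; nearly all actives have a fitted effect of over 55% in size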
Procedure, shortened: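 In this cell-based screen, HEK 293 cultures received compound for one hour before Zika MR766 at MOI = 0.5. NS1 was quantified 24 hours later by TR-FRET, normalized to virus-free wells and infected wells.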

[6] = qHTS of pediatric cancer cell lines to identify multiple opportunities for drug repurposing: Primary screen for TC32 cells (AID 1347089); note: % is set by controls: 0 for no effect and ±100 for the full control effect; nearly all actives have a fitted effect of over 60% in size
Procedure, shortened: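 TC32 cells, 500-1,000/well in growth medium, compound-treated 48 h at 37 °C; viability from CellTiter-Glo luminescence. Primary screen: MIPE 11-point (0.78 nM–46 µM final), NPC 8-point (0.59 nM–46 µM final); confirmatory at 11-point dilutions.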

[7] = qHTS of pediatric cancer cell lines to identify multiple opportunities for drug repurposing: Primary screen for DAOY cells (AID 1347090);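 note: series mostly up to about 46 µM; plate controls were DMSO for no effect and bortezomib for full effect; nearly all actives have a fitted effect of over 55% in size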
Procedure, shortened: (§1)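 Viability measured as metabolically active cells via CellTiter-Glo luminescence following 48 hours of compound exposure, 11-point dilutions in confirmatory testing. 500-1,000 cells/well plated 5 hours before dosing; controls were DMSO and 2.3 µM bortezomib.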

[8] = qHTS of pediatric cancer cell lines to identify multiple opportunities for drug repurposing: Primary screen for SJ-GBM2 cells (AID 1347091);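 note: plate controls were DMSO neutral control for no effect and bortezomib for full effect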
Procedure, shortened: as §1

[9] = qHTS of pediatric cancer cell lines to identify multiple opportunities for drug repurposing: Primary screen for A673 cells (AID 1347092); note: % is set by controls: 0 for no effect and ±100 for the full control effect; nearly all actives have a fitted effect of over 45% in size
Procedure, shortened: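 A673 cells (500-1,000 cells/well) were treated 48 hours at 37 degrees C with compounds at 11-point (0.78 nM to 46 µM) or 8-point (0.59 nM to 46 µM) dilutions. Viability read by CellTiter-Glo luminescence; concentration-response curves fitted.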

[10] = qHTS of pediatric cancer cell lines to identify multiple opportunities for drug repurposing: Primary screen for SK-N-MC cells (AID 1347093);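 note: series mostly up to about 46 µM; plate controls were DMSO neutral control for no effect and bortezomib for full effect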
Procedure, shortened: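 Metabolically active cells were quantified by ATP-dependent luminescence (CellTiter-Glo, 15 min at room temperature) following 48 h treatment. Cells had been plated at 500-1,000 per well and settled for 5 h beforehand.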

[11] = qHTS of pediatric cancer cell lines to identify multiple opportunities for drug repurposing: Primary screen for BT-37 cells (AID 1347094);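 note: series mostly up to about 57 µM; plate controls were DMSO for no effect and bortezomib for full effect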
Procedure, shortened: (§2)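 500-1,000 cells/well; 5 h pre-incubation 37 °C/5% CO2; compound pinned; 48 h; CellTiter-Glo, 15 min RT; luminescence. MIPE 11-pt from 0.78 nM, NPC 8-pt from 0.59 nM final. Bortezomib 2.3 µM final as positive control.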

[12] = qHTS of pediatric cancer cell lines to identify multiple opportunities for drug repurposing: Primary screen for NB-EBc1 cells (AID 1347095);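 note: plate controls were DMSO neutral control for no effect and bortezomib for full effect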
Procedure, shortened: as §2

[13] = qHTS of pediatric cancer cell lines to identify multiple opportunities for drug repurposing: Primary screen for U-2 OS cells (AID 1347096);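 note: plate controls were DMSO wells for no effect and bortezomib positive control wells for full effect; nearly all actives have a fitted effect of over 50% in size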
Procedure, shortened: (§3)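 Viability after 48 h compound treatment at 37C, 500-1,000 cells/well, read as ATP luminescence with CellTiter-Glo. Primary screens used 11-point (MIPE, 0.78 nM-46 µM) or 8-point (NPC, 0.59 nM-46 µM) final concentrations; follow-up screens used 11-point dilutions.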

[14] = qHTS of pediatric cancer cell lines to identify multiple opportunities for drug repurposing: Primary screen for Saos-2 cells (AID 1347097); note: % is set by controls: 0 for no effect and ±100 for the full control effect; nearly all actives have a fitted effect of over 40% in size
Procedure, shortened: as §2

[15] = qHTS of pediatric cancer cell lines to identify multiple opportunities for drug repurposing: Primary screen for SK-N-SH cells (AID 1347098);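 note: DMSO served as neutral control and bortezomib at 2.3 µM as positive control; % is set by controls: 0 for no effect and ±100 for the full control effect; nearly all actives have a fitted effect of over 65% in size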
Procedure, shortened: (§4)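 Cells (500-1,000/well) rested 5 h, then received compounds for 48 h; metabolically active cells were measured by CellTiter-Glo luminescence. Final concentrations spanned up to 46 µM (MIPE, 11-point) or 0.59 nM-46 µM (NPC, 8-point) in primary screens, 11-point in follow-ups.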

[16] = qHTS of pediatric cancer cell lines to identify multiple opportunities for drug repurposing: Primary screen for NB1643 cells (AID 1347099);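 note: plate controls were DMSO neutral control for no effect and bortezomib positive control for full effect; nearly all actives have a fitted effect of over 50% in size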
Procedure, shortened: as §2

[17] = qHTS of pediatric cancer cell lines to identify multiple opportunities for drug repurposing: Primary screen for LAN-5 cells (AID 1347100);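 note: plate controls were DMSO neutral control for no effect and bortezomib positive control for full effect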
Procedure, shortened: as §3

[18] = qHTS of pediatric cancer cell lines to identify multiple opportunities for drug repurposing: Primary screen for BT-12 cells (AID 1347101);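 note: plate controls were DMSO for no effect and bortezomib positive control for full effect; nearly all actives have a fitted effect of over 25% in size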
Procedure, shortened: as §4

[19] = P-glycoprotein substrates identified in KB-8-5-11 adenocarcinoma cell line, qHTS therapeutic library screen (AID 1346987); details: outcome: dose series up to 44.5 µM; note: series mostly up to about 44 µM; % is set by controls: 0 for no effect and ±100 for the full control effect; nearly all actives have a fitted effect of over 65% in size
Procedure, shortened: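 Human cervical adenocarcinoma KB-8-5-11 cells, selected in colchicine to over-express P-gp and assayed without it, were exposed for 72 h to titrated compounds. An ATP-based luminescent viability signal gave AC50.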

CC(C)NC[C@@H](O)COc1ccc(CC(N)=O)cc1
inactive: outcome [1] | outcome [2] | outcome [3] | outcome [4] | outcome [5] | outcome [6] | outcome [7] | outcome [8] | outcome [9] | Potency [10] | outcome [11] | outcome [12] | outcome [13] | outcome [14] | outcome [15] | Potency [16] | outcome [17] | outcome [18]

Cc1cccc(C(=O)O)c1O
inactive: outcome [1] | outcome [2] | outcome [3] | outcome [4] | outcome [5] | outcome [6] | outcome [7] | outcome [8] | outcome [9] | Potency [10] | outcome [11] | outcome [12] | outcome [13] | outcome [14] | outcome [15] | Potency [16] | outcome [17] | outcome [18]

NC(=O)CC[C@@H](N)C(=O)O
inactive: outcome [1] | outcome [2] | outcome [3] | outcome [4] | outcome [5] | outcome [6] | outcome [7] | outcome [8] | outcome [9] | Potency [10] | outcome [11] | outcome [12] | outcome [13] | outcome [14] | outcome [15] | Potency [16] | outcome [17] | outcome [18]

CC(N)CCCC(C)(C)O (configuration not stated)
inactive: outcome [1] | outcome [2] | outcome [3] | outcome [4] | outcome [5] | outcome [6] | outcome [7] | outcome [8] | outcome [9] | Potency [10] | outcome [11] | outcome [12] | outcome [13] | outcome [14] | outcome [15] | Potency [16] | outcome [17] | outcome [18]

CN1CCN(C(=O)C2CCCCC2)CC1
inactive: outcome [1] | outcome [2] | outcome [3] | outcome [4] | outcome [5] | outcome [6] | outcome [7] | outcome [8] | outcome [9] | Potency [10] | outcome [11] | outcome [12] | outcome [13] | outcome [14] | Potency [16] | outcome [17] | outcome [18]

Cc1cc(C)nc(NS(=O)(=O)c2ccc(N)cc2)n1
inactive: outcome [1] | outcome [2] | outcome [3] | outcome [4] | outcome [19] | outcome [6] | outcome [7] | outcome [8] | outcome [9] | Potency [10] | outcome [11] | outcome [12] | outcome [13] | outcome [14] | outcome [15] | Potency [16] | outcome [17] | outcome [18]

CN(C/C=C/C#CC(C)(C)C)Cc1cccc2ccccc12
inactive: outcome [1] | outcome [2] | outcome [3] | outcome [4] | outcome [19] | outcome [5] | outcome [6] | outcome [8] | outcome [11] | outcome [13] | outcome [15] | Potency [16] | outcome [17] | outcome [18]

NCC1CCC(C(=O)Oc2ccc(CCC(=O)O)cc2)CC1 (configuration not stated)
inactive: outcome [1] | outcome [2] | outcome [3] | outcome [4] | outcome [19] | outcome [5] | outcome [6] | outcome [7] | outcome [9] | Potency [10] | outcome [11] | outcome [13] | outcome [15] | Potency [16] | outcome [17] | outcome [18]

CCc1nnc(NS(=O)(=O)c2ccc(N)cc2)s1
inactive: outcome [1] | outcome [2] | outcome [3] | outcome [4] | outcome [5] | outcome [6] | outcome [7] | outcome [8] | outcome [9] | Potency [10] | outcome [11] | outcome [12] | outcome [13] | Potency [16] | outcome [17]

CCN(CC)CC1CCCCN1CC(=O)N1c2ccccc2C(=O)Nc2cccnc21 (configuration not stated)
inactive: outcome [1] | outcome [2] | outcome [3] | outcome [4] | outcome [5] | outcome [6] | outcome [7] | outcome [8] | outcome [9] | Potency [10] | outcome [11] | outcome [12] | outcome [13] | outcome [14] | outcome [15] | Potency [16] | outcome [17] | outcome [18]

CCCC(O)C(CC)CO (configuration not stated)
inactive: outcome [1] | outcome [2] | outcome [3] | outcome [4] | outcome [5] | outcome [6] | outcome [7] | outcome [8] | outcome [9] | outcome [11] | outcome [12] | outcome [13] | outcome [14] | outcome [15] | Potency [16] | outcome [17] | outcome [18]

CC(=O)Nc1ccccc1
inactive: outcome [1] | outcome [2] | outcome [3] | outcome [4] | outcome [5] | outcome [6] | outcome [7] | outcome [8] | outcome [9] | Potency [10] | outcome [11] | outcome [12] | outcome [13] | outcome [14] | Potency [16] | outcome [17] | outcome [18]

CC(=O)N1C[C@H](O)C[C@H]1C(=O)O
inactive: outcome [1] | outcome [2] | outcome [3] | outcome [4] | outcome [5] | outcome [6] | outcome [7] | outcome [8] | outcome [9] | outcome [11] | outcome [12] | outcome [13] | outcome [14] | outcome [15] | Potency [16] | outcome [17] | outcome [18]

O=C(O)c1ccccc1OP(=O)(O)O
inactive: outcome [1] | outcome [2] | activity, negative = inhibition [3] -7.01% [at 1.88 µM] | outcome [4] | outcome [5] | outcome [6] | outcome [7] | outcome [8] | outcome [9] | Potency [10] | outcome [11] | outcome [12] | outcome [13] | outcome [14] | outcome [15] | Potency [16] | outcome [17] | outcome [18]

O=C(/C=C/c1ccccc1)OCc1ccccc1
inactive: outcome [1] | outcome [2] | outcome [3] | outcome [4] | outcome [5] | outcome [6] | outcome [7] | outcome [8] | outcome [9] | Potency [10] | outcome [11] | outcome [12] | outcome [13] | outcome [15] | Potency [16] | outcome [17] | outcome [18]

CC[N+](CC)(CC(=O)Nc1c(C)cccc1C)Cc1ccccc1
inactive: outcome [1] | outcome [2] | outcome [3] | outcome [4] | outcome [5] | outcome [6] | outcome [7] | outcome [8] | outcome [9] | outcome [11] | outcome [12] | outcome [13] | outcome [14] | Potency [16] | outcome [17] | outcome [18]
